This passage reports inhibition results from PubChem BioAssay AID485273 (Sanford-Burnham Center for Chemical Genomics, 2010).

The structures appear in SMILES notation. In all, about 330,000 compounds went through this assay and about 1,500 (0.45%) were called active. Rule as the data show it: active = inhibition above about 45% (passing the limit was not always enough); inconclusive = no clear call, values can overlap the other calls. Shown is part of a subset that was picked to be rich in actives.

This experiment deals with Ubiquitin-conjugating enzyme E2 N (Homo sapiens) (UniProt P61088). Description: blockers of UBC13 ubiquitin chain synthesis – biochemical, TR-FRET, uHTS, primary screen (AID 485273). Conditions: UBC13 polyubiquitin chain formation, at 20 µM, hits give high values. In general terms: In TR-FRET formats the signal depends on donor and acceptor labels being close together.
Sequence of Ubiquitin-conjugating enzyme E2 N (Homo sapiens) (P61088 whole entry, looked up): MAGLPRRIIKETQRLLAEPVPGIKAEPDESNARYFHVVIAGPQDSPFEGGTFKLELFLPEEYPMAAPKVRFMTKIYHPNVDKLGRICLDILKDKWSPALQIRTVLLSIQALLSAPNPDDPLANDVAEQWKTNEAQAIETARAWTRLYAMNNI
Consider `CCCCN1C(N)=NC[C@@H]1Cc1ccccc1`, for which the inhibition was -6.3% (inactive).

For `OC(CNCC1CCCO1)Cn1c2ccc(Br)cc2c2cc(Br)ccc21` (stereo not drawn), the inhibition is 57.5% (active).

Consider `CC(=O)Nc1cccc(NC(=O)c2ccc3c(c2)CCN3S(C)(=O)=O)c1`, for which the inhibition is -2.7% (inactive).

In the case of `COC(=O)CNC(=O)c1cc(-c2ccncc2)nc2ccccc12`, the inhibition was -0.6% (inactive).

Regarding `O=c1c2c(nc3n1CCCCC3)sc1c(O)cccc12`, the inhibition was 80% (active).

On to `O=C(NNC(=O)c1ccc(Cl)nc1)c1ccc(Br)cc1`, for which the inhibition is 6.7% (inactive).

For `COc1cccc(OC)c1C(=O)Nc1ccc2c(c1)n(C)c(=O)n2C`, the inhibition was 1.6% (inactive).

Regarding `O=C(COC(=O)/C=C/c1nc2ccccc2s1)Nc1ccccc1Oc1ccccc1`, the inhibition was -4.1% (inactive).

Turning to `CCOc1ccc(N(C(=O)c2snc(C(N)=O)c2N)C(C(=O)NCC2CCCO2)c2c[nH]c3ccccc23)cc1` (stereo not drawn), the inhibition is 89.4% (active).

For the molecule `COc1ccc(C(F)(F)F)cc1N/C=C\c1nnnn1-c1ccc(C)cc1`, the inhibition is 4.1% (inactive).

With `Cc1ccc(S(=O)(=O)N(C)c2ccc(OCC(=O)OCC(=O)N(CC#N)c3ccccc3)cc2)cc1`, the inhibition is -0.2% (inactive).

Consider `COc1cccc(OCc2cc(/C=N/NC(=O)c3nc(Cl)c(Cl)c(N)c3Cl)ccc2OC)c1`, for which the inhibition is -21.4% (inactive).

In the case of `CC(=O)c1ccc(NC(=O)c2sc3nc4n(c(=O)c3c2C)CCCCC4)cc1`, the inhibition is -6.8% (inactive).

Turning to `O=C(Nc1cccnc1Oc1ncnc2cc(Cl)ccc12)c1ccc(F)cc1`, the inhibition was 2.8% (inactive).

Take `O=C(CCc1c[nH]c2ccccc12)NCCOc1ccccc1`: the inhibition is -4.4% (inactive).

For `Cc1ncc(CO)c(/C=N/NC(=O)c2cccc(S(=O)(=O)N3CCCC3)c2)c1O`, the inhibition was 52.7% (active).

As to `COc1ccccc1C(=O)OCC(=O)NCCNC(=O)COC(=O)c1ccccc1OC`, the inhibition was 5.1% (inactive).

Consider `CCN1CCN(CCNC(=O)c2ccc(/C=C3/Sc4ccccc4N(Cc4cccc(C)c4)C3=O)cc2)CC1`, for which the inhibition is 50.8% (active).

Take `CN(c1ccccn1)c1ncnc2[nH]ncc12`: the inhibition was 5.9% (inactive).

Regarding `CCN(CC)S(=O)(=O)c1ccc2[nH]c(=O)cc(C(=O)N(C)C3CCS(=O)(=O)C3)c2c1` (stereo not drawn), the inhibition was -6.2% (inactive).

In the case of `COc1ccccc1-c1sc2ccccc2c1-c1ccc(C(C)=O)cc1`, the inhibition is 47.4% (active).

As to `Cc1c(C(=O)N2CCCC2)c(S(=O)(=O)NCC(C)c2ccccc2)c(C)n1C` (stereo not drawn), the inhibition was -2.8% (inactive).

Turning to `CC(OC(=O)CNC(=O)c1ccco1)C(=O)Nc1ccc(Cl)cn1` (stereo not drawn), the inhibition was -3.2% (inactive).

In the case of `N/C(=N\OC(=O)CCc1ccccc1)c1ccc(Cl)cc1`, the inhibition was 3.8% (inactive).

With `Cc1c(C(=O)N2CCN(c3ccc(F)cc3)CC2)oc2c1C(=O)CCC2`, the inhibition is 3.2% (inactive).

As to `COc1ccc2sc(-c3ccccc3OC)c(-c3ccc(OCCN4CCCC4)cc3)c2c1`, the inhibition was 60.6% (active).

As for `CC(C)(C)CN1C(=O)C(=O)NC[C@H]1Cc1cccc2ccccc12`, the inhibition was 4% (inactive).

As to `O=C(COC(=O)c1ccccn1)NNC(=O)c1ccc(Br)cc1`, the inhibition was 3.1% (inactive).

On to `Cc1cc(C)cc(OCC(=O)NCc2cc(C)nc3ccccc23)c1`, for which the inhibition was 7.7% (inactive).

As to `FC(F)(F)c1cccc(Nc2ncnc3ccccc23)c1`, the inhibition is 11.1% (inactive).

Regarding `c1ccc(-c2ccc(OCCN3CCOCC3)cc2)cc1`, the inhibition is 7.7% (inactive).

`C=CCSC1=C(C#N)C(c2cc(Br)c(O)c(OC)c2)CC(=O)N1` (stereo not drawn): the inhibition is 1.6% (inactive).

In the case of `Cc1ccc(NC(=O)c2sc3nc(N)c(C#N)cc3c2N)cc1`, the inhibition is 1% (inactive).

`Cc1ccc2nc(Nc3ccccc3O)nc(-c3ccccc3)c2c1`: the inhibition is 0.7% (inactive).

With `COc1ccc(C(=O)C2CCCN(S(=O)(=O)c3cccc(C)c3)C2)c(C)c1` (stereo not drawn), the inhibition was -4.5% (inactive).

With `OCCNc1nc(Nc2ccc(Cl)c(Cl)c2)nc2ccccc12`, the inhibition was 68.2% (active).

As to `COCCNC(=O)C(c1ccc(C)o1)N(Cc1cccs1)C(=O)c1snc(C(N)=O)c1N` (stereo not drawn), the inhibition is 4.7% (inactive).

Turning to `CCOC(=O)c1ccc(Nc2cc3ccccc3c(=O)[nH]2)cc1`, the inhibition was -38.5% (inactive).

For the molecule `COc1ccc(CNS(=O)(=O)c2ccc(NC(=O)N3CCCCC3)cc2)cc1`, the inhibition is -9.2% (inactive).

For `O=C(OCC1O[C@@H](OC(=O)c2cc(O)c(O)c(O)c2)[C@@H](OC(=O)c2cc(O)c(O)c(O)c2)[C@@H](OC(=O)c2cc(O)c(O)c(O)c2)[C@@H]1OC(=O)c1cc(O)c(O)c(O)c1)c1cc(O)c(O)c(O)c1` (stereo partly drawn), the inhibition was 138% (active).

Take `O=C(Nc1cccc([N+](=O)[O-])c1)Nn1cnnc1`: the inhibition was -5.5% (inactive).

In the case of `Cn1c(SCC(=O)c2ccccc2)ncc(C(=O)Nc2ccc(F)cc2)c1=O`, the inhibition was 36.4% (inactive).

Take `CC(C)Cc1oc(C(=O)O)cc1CN`: the inhibition was -1.6% (inactive).

As for `C=CCN1C(=O)C(Cc2ccc(OCC)cc2)SC1=Nc1ccc(C(=O)O)cc1` (stereo not drawn), the inhibition is 7.8% (inactive).

With `CCCC[C@@H]1CN=C(N)N1CCc1cccc(F)c1`, the inhibition is 13.5% (inactive).

Turning to `CCOC(=O)c1cccc(NS(=O)(=O)c2c(C(=O)N3CCCCCC3)c(C)n(C)c2C)c1`, the inhibition is 46.1% (active).

Turning to `CC(C)(CCl)C(=O)Nc1ccc(Sc2ccc(F)cc2)cc1`, the inhibition was 7.4% (inactive).

Turning to `Cc1ccccc1C(CC(=O)c1cccs1)C(C#N)C#N` (stereo not drawn), the inhibition is 4.5% (inactive).

In the case of `Cc1cccc(OCC(O)CN2CCN(CCN3C(=O)c4cccc5cccc(c45)C3=O)CC2)c1C` (stereo not drawn), the inhibition is 83% (active).

For `CC(=O)N1C(=O)/C(=C2\SC(=S)N(NC(=O)c3ccc(O)cc3)C2=O)c2ccccc21`, the inhibition was -62.3% (inactive).

With `O=C(CN1CCN(c2ccc(F)cc2)CC1)Nc1cccc(C(F)(F)F)c1`, the inhibition was -4.5% (inactive).

In the case of `COC(=O)C(C)Oc1ccc2c(-c3cccc([N+](=O)[O-])c3)cc(=O)oc2c1` (stereo not drawn), the inhibition is -16.8% (inactive).

In the case of `Cn1c(=O)c2c(-c3cccc(Br)c3)c(C#N)c(N)nc2n(C)c1=O`, the inhibition was -5.6% (inactive).

Turning to `COC(=O)/C(=C1\Oc2ccc(C(C)(C)C)cc2S1)C(F)(F)F`, the inhibition was -10.5% (inactive).

For `NC1=NC[C@@H](Cc2ccc(O)cc2)N1CC1CCCCC1`, the inhibition was 17.3% (inactive).

As to `Cc1cc(C)c(NC(=O)C[N+](C)(C)CC(O)COc2cccc3ccccc23)c(C)c1` (stereo not drawn), the inhibition is 45.4% (active).

`CN(C)CCCN(C(=O)c1ccc(S(=O)(=O)N2CCCCCC2)cc1)c1nc2cc3c(cc2s1)OCCO3`: the inhibition was 85.8% (active).

Turning to `COc1ccc(S(=O)(=O)N2CCC(C(=O)OCC(=O)c3ccccc3)CC2)cc1[N+](=O)[O-]`, the inhibition was -5.5% (inactive).

Usually inhibition stands for the change of the read-out against control, counted positive when it falls.
